Results as given in PubChem BioAssay (Tox21).
Results filed as inconclusive are left out. Calls of active or inactive are those of the source. Unless noted, calls come from the whole dose curve; as a rule, active = well fitted curve in the direction sought with a large enough effect in the repeat runs; inconclusive = weak or mixed curves; inactive = no such curve, though single readings can be large; an effect the other way counts as inactive or inconclusive.

Experiments:
[1] = qHTS assay to identify aromatase inhibitors - cell viability counter screen (AID 743084);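 note: cells stimulated with testosterone during compound exposure; nearly all actives have a fitted effect of over 55% in size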
[2] = qHTS assay to identify small molecule that activate the aryl hydrocarbon receptor (AhR) signaling pathway - cell viability counter screen (AID 743086);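 note: HepG2 liver cells carrying the AhR DRE luciferase reporter; series mostly up to about 70 µM; nearly all actives have a fitted effect of over 45% in size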
In short: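 Cytotoxicity counter screen: CellTiter-Fluor signal (30 min, 37 C) in 4000 HepG2 cells/well carrying the DRE-luciferase reporter, following 24 h compound exposure at 37 C.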

[3] = molecular target: Peroxisome proliferator-activated receptor gamma (Homo sapiens) (UniProt P37231); assay: qHTS assay to identify small molecule agonists of the peroxisome proliferator-activated receptor gamma (PPARg) signaling pathway (AID 743094; active = well fitted activation curve with a large enough effect in the signal ratio in the repeat runs, not every such curve was filed as active; the % refers to the signal ratio)
Sequence of Peroxisome proliferator-activated receptor gamma (Homo sapiens) (P37231 whole entry, looked up): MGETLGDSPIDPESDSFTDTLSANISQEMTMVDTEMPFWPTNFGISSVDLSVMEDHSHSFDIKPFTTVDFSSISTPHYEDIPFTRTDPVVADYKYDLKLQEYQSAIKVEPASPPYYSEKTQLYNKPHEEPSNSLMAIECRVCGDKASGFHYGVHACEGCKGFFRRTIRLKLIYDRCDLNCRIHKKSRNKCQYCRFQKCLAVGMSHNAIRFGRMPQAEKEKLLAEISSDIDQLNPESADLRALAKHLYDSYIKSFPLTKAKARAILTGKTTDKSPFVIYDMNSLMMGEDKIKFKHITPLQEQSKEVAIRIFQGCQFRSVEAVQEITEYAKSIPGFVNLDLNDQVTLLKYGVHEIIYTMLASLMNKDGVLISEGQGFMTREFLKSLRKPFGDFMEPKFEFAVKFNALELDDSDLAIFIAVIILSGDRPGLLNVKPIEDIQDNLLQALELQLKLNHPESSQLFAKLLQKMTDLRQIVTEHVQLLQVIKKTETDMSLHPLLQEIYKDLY
In short: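 Agonism was assessed in a beta-lactamase reporter system, HEK293H cells with a stably integrated UAS-bla construct under PPARg control; the 17 h treatment at 37C preceded a 1 h room-temperature FRET substrate read.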

[4] = molecular target: Peroxisome proliferator-activated receptor gamma (Homo sapiens) (UniProt P37231); assay: qHTS assay to identify small molecule antagonists of the peroxisome proliferator-activated receptor gamma (PPARg) signaling pathway (AID 743191; calls by dose curve; note: series mostly up to about 63 µM; nearly all actives have a fitted effect of over 30% in size)
In short: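 Beta-lactamase reporter under UAS control in HEK293H PPARg-bla cells; compound treatment 17 h at 37C. Read-out: fluorescence intensity after 1 h room-temperature incubation with LiveBLAzer B/G FRET substrate.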

[5] = qHTS assay to identify small molecule antagonists of the peroxisome proliferator-activated receptor gamma (PPARg) signaling pathway - cell viability counter screen (AID 743194); note: nearly all actives have a fitted effect of over 55% in size
In short: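 Viability was measured as CellTiter-Glo luminescence in GeneBLAzer PPARg UAS-bla HEK293H cells. These cells had been exposed 17 h at 37 C to compounds together with rosiglitazone at 50 nM final, with the beta-lactamase readout taken in the same wells.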

[6] = qHTS assay for small molecule agonists of the antioxidant response element (ARE) signaling pathway (AID 743202; active = well fitted activation curve with a large enough effect in the signal ratio in the repeat runs, not every such curve was filed as active; the % refers to the signal ratio)
In short: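 After 16 hours of compound treatment at 37 C, HepG2 cells with a stably integrated ARE-driven beta-lactamase reporter were loaded 2 hours at room temperature with LiveBLAzer B/G FRET substrate and fluorescence intensity measured.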

[7] = qHTS assay for small molecule agonists of the antioxidant response element (ARE) signaling pathway - cell viability counter screen (AID 743203; calls by dose curve; note: nearly all actives have a fitted effect of over 55% in size)
In short: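 ATP content via CellTiter-Glo luminescence served as the viability measure. Cells: ARE-bla HepG2, 2,000 per well. Exposure: 16 hrs, 37C/5% CO2.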

[8] = qHTS assay for small molecule activators of the heat shock response signaling pathway - cell viability counter screen (AID 743209); note: nearly all actives have a fitted effect of over 50% in size
In short: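 Compounds dissolved in DMSO were added to overnight-plated HSE-bla HeLa cells and left 5 h at 37 C. Cell viability was quantified by luminescence using CellTiter-Glo.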

[9] = qHTS assay for small molecule activators of the heat shock response signaling pathway (AID 743210; active = well fitted activation curve with a large enough effect in the signal ratio in the repeat runs, with a control signal flat, not every such curve was filed as active; the % refers to the signal ratio; note: series mostly up to about 63 µM)
In short: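 Compound exposure lasted 5 h at 37 C in HeLa cells carrying a heat-shock-element-driven beta-lactamase reporter. Read-out: fluorescence intensity after 2.5 h room-temperature loading with LiveBLAzer B/G FRET substrate.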

[10] = qHTS assay to identify small molecule agonists of the peroxisome proliferator-activated receptor delta (PPARd) signaling pathway - cell viability counter screen (AID 743211); note: nearly all actives have a fitted effect of over 55% in size
In short: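 In the same wells used for beta-lactamase reporter measurement, cytotoxicity is scored by CellTiter-Glo. HEK293H PPARd-bla cells receive compound for 17 h at 37C following a 5 h settling period.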

[11] = molecular target: Peroxisome proliferator-activated receptor delta (Homo sapiens) (UniProt Q03181); assay: qHTS assay to identify small molecule agonists of the peroxisome proliferator-activated receptor delta (PPARd) signaling pathway (AID 743212; calls by dose curve)
Sequence of Peroxisome proliferator-activated receptor delta (Homo sapiens) (Q03181 whole entry, looked up): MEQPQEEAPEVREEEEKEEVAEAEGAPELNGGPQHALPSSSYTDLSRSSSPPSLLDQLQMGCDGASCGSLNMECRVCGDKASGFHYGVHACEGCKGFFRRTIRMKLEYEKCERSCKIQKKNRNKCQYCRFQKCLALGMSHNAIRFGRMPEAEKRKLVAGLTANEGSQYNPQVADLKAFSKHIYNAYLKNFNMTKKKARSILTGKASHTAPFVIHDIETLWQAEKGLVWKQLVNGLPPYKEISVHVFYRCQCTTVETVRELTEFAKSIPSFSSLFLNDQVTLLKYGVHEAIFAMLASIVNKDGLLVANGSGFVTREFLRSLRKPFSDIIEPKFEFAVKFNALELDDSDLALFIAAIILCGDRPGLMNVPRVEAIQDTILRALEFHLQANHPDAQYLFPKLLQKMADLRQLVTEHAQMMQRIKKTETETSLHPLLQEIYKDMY
In short: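 Beta-lactamase reporter readout: a ratiometric FRET signal from the LiveBLAzer substrate after 2 h at room temperature. Compound exposure at 37 °C in PPARδ-bla HEK293H cells driven by an upstream activator sequence.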

[12] = molecular target: Peroxisome proliferator-activated receptor delta (Homo sapiens) (UniProt Q03181); assay: qHTS assay to identify small molecule antagonists of the peroxisome proliferator-activated receptor delta (PPARd) signaling pathway (AID 743215; active = well fitted inhibition curve with a large enough effect in the signal ratio in the repeat runs, not every such curve was filed as active; the % refers to the signal ratio;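 note: cells stimulated with agonist L165041 at 300 nM final during compound exposure; series mostly up to about 62 µM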)
In short: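 Here, a reporter line (HEK293H, beta-lactamase under a UAS) measures PPARd signaling. Compounds are tested against agonist L165041 at 300 nM final concentration over 17 h at 37 C, with fluorescence read after substrate.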

[13] = molecular target: Bile acid receptor (Homo sapiens) (UniProt Q96RI1); assay: qHTS assay to identify small molecule antagonists of the farnesoid-X-receptor (FXR) signaling pathway (AID 743217; active = well fitted inhibition curve with a large enough effect in the signal ratio in the repeat runs, not every such curve was filed as active; the % refers to the signal ratio)
Sequence of Bile acid receptor (Homo sapiens) (Q96RI1 whole entry, looked up): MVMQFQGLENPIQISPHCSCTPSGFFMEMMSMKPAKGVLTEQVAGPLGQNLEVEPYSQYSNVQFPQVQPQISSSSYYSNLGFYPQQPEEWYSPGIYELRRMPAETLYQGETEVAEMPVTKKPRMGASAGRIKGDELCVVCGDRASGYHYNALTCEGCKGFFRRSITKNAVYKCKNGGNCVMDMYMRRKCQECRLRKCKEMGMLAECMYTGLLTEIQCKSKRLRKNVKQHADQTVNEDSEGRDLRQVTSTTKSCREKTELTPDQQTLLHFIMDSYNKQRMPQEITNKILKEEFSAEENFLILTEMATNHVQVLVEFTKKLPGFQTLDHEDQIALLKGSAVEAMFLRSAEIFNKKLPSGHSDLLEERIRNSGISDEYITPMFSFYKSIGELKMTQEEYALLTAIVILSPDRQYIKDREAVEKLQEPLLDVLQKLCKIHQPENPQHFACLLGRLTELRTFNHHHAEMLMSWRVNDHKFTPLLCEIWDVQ
In short: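 Test compounds are pin-transferred onto FXR-bla HEK 293T cells, then chenodeoxycholic acid is added at 50 uM final. After 16 h at 37 °C, LiveBLAzer B/G substrate is applied for 2 h at room temperature and fluorescence read.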

[14] = qHTS assay to identify small molecule agonists of the farnesoid-X-receptor (FXR) signaling pathway - cell viability counter screen (AID 743218); note: nearly all actives have a fitted effect of over 45% in size
In short: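 Quantitative HTS counter screen measuring ATP-based viability via CellTiter-Glo luminescence in HEK 293T cells carrying a UAS-driven beta-lactamase reporter, after 16 h compound exposure at 37 C.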

[15] = molecular target: Bile acid receptor (Homo sapiens) (UniProt Q96RI1); assay: qHTS assay to identify small molecule agonists of the farnesoid-X-receptor (FXR) signaling pathway (AID 743220; active = well fitted activation curve with a large enough effect in the signal ratio in the repeat runs, not every such curve was filed as active; the % refers to the signal ratio)
In short: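 FXR-UAS-bla HEK 293T cells carrying a UAS-driven beta-lactamase reporter were plated for 5 h at 37C/5% CO2, then exposed to DMSO-dissolved Tox21 10K compounds for 16 h at 37C. A LiveBLAzer B/G FRET substrate was loaded for 2 h at room temperature before fluorescence reading.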

[16] = qHTS assay to identify small molecule antagonists of the farnesoid-X-receptor (FXR) signaling pathway - cell viability counter screen (AID 743221; active = well fitted cell-killing curve with a large enough effect in the repeat runs, not every such curve was filed as active; note: nearly all actives have a fitted effect of over 50% in size)
In short: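 Here viability was scored by luminescence after CellTiter-Glo addition to wells already read for beta-lactamase. Prior treatment: compound plus CDCA (50 uM final), 16 h, 37 C, HEK 293T FXR-bla cells.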

[17] = molecular target: Vitamin D3 receptor (Homo sapiens) (UniProt P11473); assay: qHTS assay to identify small molecule agonists of the vitamin D receptor (VDR) signaling pathway (AID 743222; calls by dose curve)
Sequence of Vitamin D3 receptor (Homo sapiens) (P11473 whole entry, looked up): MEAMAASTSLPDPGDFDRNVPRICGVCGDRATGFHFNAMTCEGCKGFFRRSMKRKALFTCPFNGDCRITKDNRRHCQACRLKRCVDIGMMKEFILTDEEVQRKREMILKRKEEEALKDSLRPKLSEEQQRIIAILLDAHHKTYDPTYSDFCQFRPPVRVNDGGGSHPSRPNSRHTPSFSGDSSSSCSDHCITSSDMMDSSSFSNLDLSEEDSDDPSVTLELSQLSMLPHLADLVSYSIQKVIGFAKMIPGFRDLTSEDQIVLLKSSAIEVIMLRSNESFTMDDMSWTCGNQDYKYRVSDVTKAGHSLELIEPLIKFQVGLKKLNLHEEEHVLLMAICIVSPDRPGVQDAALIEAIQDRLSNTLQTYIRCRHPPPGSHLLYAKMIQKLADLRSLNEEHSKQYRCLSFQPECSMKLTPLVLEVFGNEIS
In short: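 Tox21 cell reporter format: VDR-bla line, 16 h compound exposure in 5% CO2 at 37C, then fluorescence intensity after 2 h with LiveBLAzer B/G FRET substrate.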

[18] = molecular target: Vitamin D3 receptor (Homo sapiens) (UniProt P11473); assay: qHTS assay to identify small molecule antagonists of the vitamin D receptor (VDR) signaling pathway (AID 743223; active = well fitted inhibition curve with a large enough effect in the signal ratio in the repeat runs, not every such curve was filed as active; the % refers to the signal ratio)
In short: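 Inhibition of agonist-driven VDR signalling is scored in VDR-bla cells: 3 nM final 1alpha,25-dihydroxyvitamin D3 plus compound, 16 h at 37C, then beta-lactamase detection by FRET substrate fluorescence after 2 h.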

[19] = molecular target: Aryl hydrocarbon receptor (Homo sapiens) (UniProt P35869); assay: qHTS assay to identify small molecule that activate the aryl hydrocarbon receptor (AhR) signaling pathway (AID 743085); note: nearly all actives have a fitted effect of over 15% in size; note: potency is the fitted concentration of half-maximal effect;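 for activation: HG2L7.5c1 human HepG2 liver cells with stably integrated DRE-driven firefly reporter; series mostly up to about 70 µM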
Sequence of Aryl hydrocarbon receptor (Homo sapiens) (P35869 whole entry, looked up): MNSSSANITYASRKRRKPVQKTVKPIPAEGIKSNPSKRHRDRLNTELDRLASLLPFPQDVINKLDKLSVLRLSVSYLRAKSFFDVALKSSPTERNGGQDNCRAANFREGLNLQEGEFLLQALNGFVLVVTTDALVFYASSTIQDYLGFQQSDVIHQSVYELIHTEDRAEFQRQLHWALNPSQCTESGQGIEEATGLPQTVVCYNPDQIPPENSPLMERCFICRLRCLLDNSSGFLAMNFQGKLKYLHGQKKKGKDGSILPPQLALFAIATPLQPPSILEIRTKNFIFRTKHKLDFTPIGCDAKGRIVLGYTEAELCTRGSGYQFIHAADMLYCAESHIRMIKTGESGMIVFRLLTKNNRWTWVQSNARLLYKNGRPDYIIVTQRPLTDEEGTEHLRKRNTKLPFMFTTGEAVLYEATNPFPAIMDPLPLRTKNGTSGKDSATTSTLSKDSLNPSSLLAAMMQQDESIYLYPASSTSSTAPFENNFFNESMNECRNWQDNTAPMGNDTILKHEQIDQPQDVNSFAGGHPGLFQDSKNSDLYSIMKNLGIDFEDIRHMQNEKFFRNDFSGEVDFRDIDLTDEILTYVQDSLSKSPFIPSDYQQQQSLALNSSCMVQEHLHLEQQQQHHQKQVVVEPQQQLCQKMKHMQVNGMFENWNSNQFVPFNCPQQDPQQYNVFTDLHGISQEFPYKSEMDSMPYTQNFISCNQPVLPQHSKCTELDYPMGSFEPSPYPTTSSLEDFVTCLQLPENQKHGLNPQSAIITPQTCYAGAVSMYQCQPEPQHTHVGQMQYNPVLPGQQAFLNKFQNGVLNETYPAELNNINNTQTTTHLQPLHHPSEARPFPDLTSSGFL
In short: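 Stably transfected human liver carcinoma cells (HG2L7.5c1; 20 DRE-firefly luciferase) were incubated 5 h, dosed, and kept 24 h at 37C. Agonism was scored from increased luciferase luminescence.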

[20] = qHTS assay to identify small molecule antagonists of the peroxisome proliferator-activated receptor delta (PPARd) signaling pathway - cell viability counter screen (AID 743213); note: nearly all actives have a fitted effect of over 50% in size
In short: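 Luminescence from CellTiter-Glo, added after the bla read and incubated 30 min at room temperature, gives viability of HEK293H PPARd-bla cells exposed to compounds for 17 h at 37 C with 300 nM L165041.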
% is set by controls: 0 for no effect and ±100 for the full control effect.

CC(=O)c1ccc(OCC(=O)N2CCCCC2)cc1
inactive: Potency [1] | Potency [2] | outcome [3] | Potency [4] | outcome [5] | Potency [6] | outcome [7] | outcome [8] | outcome [9] | outcome [10] | outcome [11] | outcome [12] | outcome [13] | Potency [14] | outcome [15] | outcome [16] | outcome [17] | outcome [18]

O=C(Nc1cccc(C2=NCCN2)c1)Nc1cccc(C2=NCCN2)c1
inactive: Potency [1] | Potency [19] | outcome [3] | Potency [4] | outcome [5] | Potency [6] | outcome [7] | outcome [8] | outcome [9] | outcome [20] | outcome [12] | Potency [14] | outcome [16]

CC(C)(C)NCCO
inactive: Potency [1] | Potency [2] | outcome [3] | Potency [4] | outcome [5] | Potency [6] | outcome [7] | outcome [8] | outcome [9] | outcome [10] | outcome [11] | outcome [20] | outcome [12] | Potency [14] | outcome [16] | outcome [18]

NC(=O)C1(N2CCCCC2)CCN(CCCC(=O)c2ccc(F)cc2)CC1
inactive: Potency [1] | Potency [2] | outcome [3] | Potency [4] | outcome [5] | Potency [6] | outcome [7] | outcome [8] | outcome [9] | outcome [10] | outcome [11] | outcome [20] | Potency [14] | outcome [16] | outcome [17]

CNCc1ccccc1
inactive: Potency [1] | Potency [2] | outcome [3] | Potency [4] | outcome [5] | Potency [6] | outcome [7] | outcome [9] | outcome [10] | outcome [11] | outcome [12] | outcome [13] | Potency [14] | outcome [16]

CC(Cl)COP(=O)(OCC(C)Cl)OCC(C)Cl (configuration not stated)
inactive: Potency [1] | Potency [2] | outcome [3] | Potency [4] | outcome [5] | Potency [6] | outcome [7] | outcome [8] | outcome [9] | outcome [10] | outcome [11] | outcome [20] | Potency [14] | outcome [16] | outcome [17] | outcome [18]

Cc1ccccc1N1CCN(CCc2nnc3n2CCCC3)CC1
inactive: Potency [1] | Potency [2] | outcome [3] | Potency [4] | outcome [5] | Potency [6] | outcome [8] | outcome [9] | outcome [10] | outcome [11] | outcome [12] | outcome [13] | outcome [15] | outcome [16] | outcome [17] | outcome [18]

CC(C)(CO)[C@@H](O)C(=O)NCCCO
inactive: Potency [1] | Potency [19] | outcome [3] | Potency [4] | outcome [5] | Potency [6] | outcome [7] | outcome [8] | outcome [10] | outcome [20] | outcome [12] | outcome [13] | Potency [14] | outcome [15] | outcome [16] | outcome [17] | outcome [18]

CC(=O)c1ccc2c(c1)CCCC2
inactive: Potency [1] | Potency [19] | outcome [3] | outcome [5] | Potency [6] | outcome [7] | outcome [8] | outcome [9] | outcome [10] | outcome [11] | outcome [20] | outcome [12] | Potency [14] | outcome [16]

CC(C)SCc1ccco1
inactive: Potency [1] | Potency [2] | outcome [3] | Potency [4] | outcome [5] | Potency [6] | outcome [7] | outcome [8] | outcome [9] | outcome [10] | outcome [11] | outcome [20] | outcome [12] | Potency [14]

O=c1[nH]c(=O)c2ccccc2o1
inactive: Potency [1] | Potency [2] | outcome [3] | Potency [4] | outcome [5] | Potency [6] | outcome [8] | outcome [9] | outcome [10] | outcome [20] | outcome [13] | Potency [14] | outcome [16]

CCCCCCCCOC(C)=O
inactive: Potency [1] | Potency [19] | outcome [3] | Potency [4] | outcome [5] | Potency [6] | outcome [7] | outcome [8] | outcome [10] | outcome [20] | Potency [14] | outcome [16]

COc1ccc(/C=N/NC(=O)c2ccncc2)cc1OC
inactive: Potency [1] | outcome [3] | Potency [4] | outcome [5] | Potency [6] | outcome [7] | outcome [8] | outcome [10] | outcome [11] | outcome [20] | outcome [12] | Potency [14] | outcome [16]
active: Potency [19] 2660 nM

NCCc1ccn[nH]1
inactive: Potency [1] | outcome [3] | Potency [4] | outcome [5] | outcome [7] | outcome [8] | outcome [10] | outcome [11] | outcome [20] | outcome [12] | Potency [14] | outcome [16]

Cc1cc(C)cc([N+](=O)[O-])c1
inactive: Potency [1] | Potency [2] | outcome [3] | outcome [5] | Potency [6] | outcome [7] | outcome [8] | outcome [9] | outcome [10] | outcome [11] | outcome [12] | outcome [13] | Potency [14] | outcome [15] | outcome [16] | outcome [17] | outcome [18]

O=C(O)Cc1cccc(-c2cc(CCCCCCc3ccc(O[C@H]4O[C@H](CO)[C@@H](O)[C@H](O)[C@@H]4O)c(-c4cccc(CC(=O)O)c4)c3)ccc2O[C@H]2O[C@H](CO)[C@@H](O)[C@H](O)[C@@H]2O)c1
inactive: Potency [1] | Potency [2] | outcome [3] | ratio activity, negative = inhibition [4] -5.32% [at 0.55 µM] | activation [6] -7.76% [at 0.756 µM] | viability change, negative = cytotoxic [7] -4.49% [at 0.756 µM] | activity change, negative = cytotoxicity [8] -0.941% [at 0.55 µM] | activation [9] 0.0325% [at 0.55 µM] | activity change, negative = cytotoxicity [10] 4.03% [at 0.55 µM] | activation [11] -0.0045% [at 0.55 µM] | viability change, negative = cytotoxic [20] 9.66% [at 0.575 µM] | ratio activity, negative = inhibition [12] -1.95% [at 0.575 µM] | activity change, negative = inhibition [13] -1.58% [at 0.55 µM] | viability change, negative = cytotoxic [14] 5.41% [at 0.55 µM] | activation [15] 5.49% [at 0.55 µM] | activity change, negative = cytotoxicity [16] 0.163% [at 0.55 µM]
